In PubChem BioAssay AID463173 (ICCB-Longwood Screening Facility, Harvard Medical School, 2010):
Out of some 52,000 compounds screened, about 4,300 (8.3%) were called active. Rule as the data show it: active = survival mostly below about 52% (no sharp cut-off); inactive = mostly above about 56%. For the sample, actives were picked, then their nearest neighbours and some compounds at random.

Each molecule was assayed on DeltatarO mutant (assay: growth inhibition of S. aureus wild type versus tarO mutant, primary screen, teichoic acid synthesis inhibitors, RN4220, OD600 (AID 463173)). Conditions: OD600, 18 h, stronger effect = lower value, screened at 18.75 µg/mL (by protocol).

Structure (SMILES) | survival
Cc1cc(C)cc(C(=O)Nc2ccc(-c3nc4ncccc4o3)cc2)c1 | 56% (inactive)
O=C(Cn1c(=O)n(-c2ccccc2Cl)c(=O)c2sc3ccccc3c21)NC1CCCCC1 | 109% (inactive)
CCC(=O)N1CCc2cc(S(=O)(=O)CCC(=O)N3CCN(c4cccc(C)c4C)CC3)ccc21 | 98% (inactive)
Cc1ccc(NC(=O)CSc2nc3ccccc3c(=O)n2CCC(=O)NC2CCCCC2)cc1C | 86% (inactive)
CCc1nnc(NC(=O)c2sc3nc4ccc(OC)cc4cc3c2N)s1 | 77% (inactive)
Cc1cccc(C)c1-n1ncc(C(=O)NCCCN2CCC(C)CC2)c1C1CCN(C(=O)OC(C)(C)C)CC1 | 91% (inactive)
CCCSCCCNC(=O)CN1C(=O)CCn2nc(-c3cn(C)c4ccccc34)cc21 | 77% (inactive)
CCc1ccccc1N(CC)C(=O)c1cc2c(s1)-c1ccccc1SC2 | -1% (active)
COc1ccc(CNc2ccc3cc(S(=O)(=O)N4CCCCC4)ccc3n2)cc1 | 79% (inactive)
CCc1ccc(-c2nc(CSCC(=O)NCc3ccccc3OC)c(C)o2)cc1 | 62% (inactive)
CCCCCOC(=O)CSc1nc2sc3c(c2c(=O)n1-c1ccccc1)CC(C)(CC)OC3 (stereo not given) | 36% (active)
c1ccc(CNc2nc3c(-c4ccccc4)nnn3c3ccccc23)cc1 | 75% (inactive)
CC(C)c1ccccc1Oc1c(C(F)(F)F)oc2c(CN3CCN(C)CC3)c(O)ccc2c1=O | 49% (inactive)
CCCn1c(=O)c2sccc2n2c(CCCC(=O)NCc3ccccc3)nnc12 | 83% (inactive)
CCc1ccc(-n2c(N3CCN(c4ccc(F)cc4)CC3)nc3ccccc3c2=O)cc1 | 83% (inactive)
CCOC(=O)c1cc(-c2ccc(OC)cc2)n(CCC(=O)NC2CCCCC2)c1C | 115% (inactive)
Cc1cccc(NC(=O)N2CCC(CN3CCc4ccccc4C3)CC2)c1C | -2% (active)
O=C(O)c1cccnc1N1CCOCC1 | 84% (inactive)
Cc1ccc(CN(Cc2ccco2)C(=O)COc2c(C)cc(C)cc2C)cc1 | 54% (inactive)
Cc1nc2sc(C(=O)Nc3ccc(F)cc3)c(N)c2c(-c2ccc(Br)cc2)c1C(=O)Nc1ccc(Cl)cc1 | 80% (inactive)
CC(=O)c1cccc(NC(=O)C2=CC(c3ccc4c(c3)OCO4)=NS(=O)(=O)N2C)c1 | 72% (inactive)
CCOc1ccccc1NC(=O)COC(=O)CC(C)(C)CC1=NS(=O)(=O)c2ccccc2N1 | 79% (inactive)
CC(C)Oc1ccc(CNC(=O)c2ccc(CS(=O)Cc3ccccc3Cl)o2)cc1 (stereo not given) | 109% (inactive)
CC(CNC(=O)CCc1cn(Cc2ccccc2Cl)c2ccccc12)c1ccccc1 (stereo not given) | 66% (inactive)

Structure (SMILES) | survival
CCCc1nn2c(=O)cc(COC(=O)c3ccc(NC(=O)COc4ccccc4)cc3)nc2s1 | 92% (inactive)
CC1CN(C(=O)N2CCC(C(=O)NCCC3=CCCCC3)CC2)c2cc(Cl)ccc2O1 (stereo not given) | 65% (inactive)
O=C(CSc1ncc(-c2ccccc2)[nH]1)Nc1cccc(C(F)(F)F)c1 | 12% (active)
C=Cn1c(C)c(C(C#N)=C(C#N)C#N)c2c1CCCC2 | 2% (active)
N#Cc1nc2c(nc1C#N)-c1ccccc1C2=O | 19% (active)
COc1ccc(C2CC(=O)Nc3cc4c(cc32)OCO4)c(OC)c1 (stereo not given) | 80% (inactive)
Cc1ccc(Nc2nc3ccccc3c3nnc(C)n23)c(C)c1 | 70% (inactive)
COC(=O)c1ccc(NC(=O)C2(S(=O)(=O)c3ccc(C)cc3)CC2)cc1 | 134% (inactive)
O=C(c1ccc2c(c1)N(Cc1ccccc1F)C(=O)c1ccccc1S2=O)N1CCC(Cc2ccccc2)CC1 (stereo not given) | 77% (inactive)
COc1ccc2cc(CNc3ccc(OC)c(OC)c3)c(=O)n(CC(=O)Nc3ccc(C)cc3)c2c1 | 74% (inactive)
Cc1ccc(S(=O)(=O)CC(=O)N2CCN(c3nc4c(F)cccc4s3)CC2)cc1 | -5% (active)
COc1ccc(OC)c(NC(=O)C2CCN(S(=O)(=O)c3ccc4c(c3)CCCC(=O)N4)CC2)c1 | 88% (inactive)
COc1ccc(OC)c(NCc2cccn2-c2nnc(N3CCCCC3)s2)c1 | 93% (inactive)
Cc1ccc(C)c(NC(=O)CCc2nc3cccnc3n2Cc2cccs2)c1 | 73% (inactive)
Cc1ccccc1Cn1nnc2sc3c(c2c1=O)CCCC3 | -1% (active)
CCc1ccccc1NC(=O)CC1Sc2ccc(C(F)(F)F)cc2NC1=O (stereo not given) | 82% (inactive)
CCOc1ccc(CNC(=O)C2CCN(C(=O)N3CC(CC)Oc4ccc(C)cc43)CC2)cc1OC (stereo not given) | 77% (inactive)
Cc1cccc(N2CCN(C(=O)CN3C(=O)COc4ccc(S(=O)(=O)N5CCC(C)CC5)cc43)CC2C)c1 (stereo not given) | 67% (inactive)
Cc1cc2c(C)nc3ccc(C(=O)O)cc3c2o1 | 71% (inactive)
CCCN1CCc2nc(N3CCN(CC)CC3)ncc2C1 | 72% (inactive)
COc1ccc(-c2ccc(=O)n(CC(=O)NCCc3ccccc3)n2)cc1 | 70% (inactive)
Cc1ccc(CNC(=O)c2ccc3c(c2)CCN3S(=O)(=O)c2ccc(Br)cc2)cc1 | 80% (inactive)
O=C(Nc1ccc(CN2CCCCC2)cc1)c1cccnc1Cl | 71% (inactive)
CCOc1cc(C(=O)OCc2cc(=O)n3c(C)csc3n2)cc(OCC)c1OCC | -1% (active)

Structure (SMILES) | survival
CS(=O)(=O)N1CCC(N2CCN(Cc3ccccc3)C(=O)C2=O)CC1 | 91% (inactive)
COc1ccc(OC)c(CCNc2nc3ccccc3c3nc(-c4cccnc4)nn23)c1 | 112% (inactive)
CCCOc1cccc(C2c3c(oc4ccc(F)cc4c3=O)C(=O)N2c2nc(C)c(C(C)=O)s2)c1 (stereo not given) | 65% (inactive)
Cc1ccc(C)c(CSc2nc3ccncc3n2Cc2nc(-c3ccccc3Cl)oc2C)c1 | 71% (inactive)
COc1cc(NC(=O)CC(C)S(=O)(=O)c2ccc3c(c2)CCN3C(C)=O)cc(OC)c1OC (stereo not given) | 92% (inactive)
Cn1c(SCC(=O)N2CCOCC2)ncc(C(=O)Nc2ccc(F)cc2)c1=O | 87% (inactive)
COc1cccc(N2CCN(c3ncnc4c3nc3n4CCCCC3)CC2)c1 | 20% (active)
CCOC(=O)c1ccc(CN(Cc2ccccc2)S(=O)(=O)c2ccc(Cl)cc2)cc1 | 32% (active)
CN(C)CCCN(C(=O)c1ccc2c(c1)OCCO2)c1nc2ccccc2s1 | 94% (inactive)
CCN(CC)C(=O)Cn1c(=O)sc2ccccc21 | 85% (inactive)
Cc1cc(C)cc(OCC(=O)NC(Cc2c[nH]c3ccccc23)C(=O)O)c1 (stereo not given) | 51% (inactive)
C=CCNC(=O)CSc1nc2cc(C)cc(C)c2cc1C#N | 58% (inactive)
Cc1ccc(OCCSc2nc3ccccc3n2CC(=O)N2CCCCC2)cc1C | 46% (active)
CC(=O)Nc1cc(C(=O)NCc2ccc(C)cc2)ccc1Sc1ccc(C)cc1 | 96% (inactive)
O=C(O)c1ccc(N=NSCCO)cc1 | 79% (inactive)
CCOC(=O)C(Cc1c[nH]c2ccccc12)NC(=O)COc1ccc(CC)cc1 (stereo not given) | 33% (active)
Cc1ncc(CO)c2c1Oc1nc(-c3ccc(F)cc3)nc(SCc3ccc(F)cc3Cl)c1C2 | 58% (inactive)
COc1ccc(Cl)cc1NC(=O)Cn1c(=O)c(-c2ccccc2NC(C)=O)nc2ccccc21 | 103% (inactive)
CCOc1ccc(S(=O)(=O)NCC(c2ccc(N(C)C)cc2)N2CCCC2)cc1 (stereo not given) | 107% (inactive)
CCC(C)Sc1oc(-c2ccco2)nc1S(=O)(=O)c1ccc(C)cc1 (stereo not given) | 18% (active)
CC(C)(C)c1ccc(OCC(=O)NC(Cc2c[nH]c3ccccc23)C(=O)O)cc1 (stereo not given) | 56% (inactive)
CCN(CC)C(=O)CN1C(=O)COc2ccc(S(=O)(=O)N3CCOCC3)cc21 | 78% (inactive)
COc1ccc(S(=O)(=O)n2nc(C)c(S(=O)(=O)N3CCC(C)CC3)c2C)cc1OC | 70% (inactive)
CC(C)OCCCn1c(SCC(=O)c2ccccc2)nc2c(sc3ccccc32)c1=O | 88% (inactive)

Structure (SMILES) | survival
CCCN(C(=O)c1cn(CC(C)C)c(=O)c2cc(OC)c(OC)cc12)c1cccc(C)c1 | 152% (inactive)
Cc1onc(-c2ccccc2Cl)c1C(=O)Oc1ccc(Br)cc1 | 41% (active)
CCCCCn1c(=O)[nH]c2cc(C(=O)N3CCN(c4ccccc4)CC3)ccc2c1=O | 68% (inactive)
COc1ccc(C)c2sc(N(Cc3cccnc3)C(C)=O)nc12 | 80% (inactive)
O=C(c1cccc(C(F)(F)F)c1)C1CCN(C(=O)N2CCOCC2)CC1 | 103% (inactive)
CN1CCN(C(CNC(=O)C(=O)Nc2ccc(Cl)cc2)c2cccnc2)CC1 (stereo not given) | 86% (inactive)
Cc1ccc(-c2nnn(CC(=O)N(CC(=O)NCCC(C)C)c3ccc(F)cc3)n2)cc1 | 41% (active)
CC(=O)c1ccc(N2CCN(c3ccc(NC(=O)c4ccc(F)cc4)cc3C(=O)O)CC2)cc1 | 55% (inactive)
Cc1ccc(NC(=O)Cc2ccc(-n3c(C)nc4cccnc43)cc2)c(Cl)c1 | 107% (inactive)
COc1cc(NC(=O)NCCn2nnc3cc(S(=O)(=O)N(C)C)ccc32)cc(OC)c1OC | 84% (inactive)
Cc1ccc2[nH]c(=O)cc(C(=O)O)c2c1 | 99% (inactive)
Cc1ccc(CNC(=O)CN2C(=O)COc3ccc(S(=O)(=O)Nc4ccccc4)cc32)cc1 | -4% (active)
COc1ccc(Nc2nc(-c3ccccc3F)nc3ccccc23)cc1OC | 99% (inactive)
Cc1ccccc1CN1C(=O)c2ccccc2Sc2ccc(C(=O)NCCc3ccccc3)cc21 | 101% (inactive)
CCOc1ccccc1NC(=O)N1CCN(S(=O)(=O)c2ccc3c(ccn3C)c2)CC1 | 76% (inactive)
O=C(CC1Sc2ccc(C(F)(F)F)cc2NC1=O)Nc1ccc(Cl)c(C(F)(F)F)c1 (stereo not given) | 22% (active)
CC1=C(C(=O)Nc2cccc(C(F)(F)F)c2)C2(CCN(C(C)C)CC2)OC1=O | 84% (inactive)
COc1ccc(CCNC(=O)CCCCn2c(=O)c3ccccc3n(CC(=O)Nc3c(C)cccc3C)c2=O)cc1OC | 115% (inactive)
CCC1CCCCN1CCCNC(=O)c1c(O)nc2cc(C)ccn2c1=O (stereo not given) | 80% (inactive)
Cc1cc(F)ccc1NC(=O)c1c(C)oc2c1C1=NCCN1C=N2 | 102% (inactive)
CC(C)c1ccc(C2N3CC4(C)CN2CC(c2ccccc2)(C3)C4=O)cc1 (stereo not given) | 80% (inactive)
CCc1ccc(CNC(=O)COc2cc(=O)n(CC)c3ccccc23)cc1 | 55% (inactive)
O=C(NCc1ccc(F)cc1Cl)c1ccc(CSCc2ccccc2Cl)o1 | 54% (inactive)
